The text below walks through data of PubChem BioAssay (NCATS).

Records with an inconclusive call do not appear. A call without a number means that no potency is given here. Active and inactive are the calls of the source. Calls follow the shape of the dose curve; as a rule, active = well fitted inhibition curve with a large enough effect; inconclusive = small, poorly fitted or top-dose-only effect; inactive = flat fitted curve, though single readings scatter.
Also: nearly all actives have a fitted effect of over 65% in size.

Sequence of Glutathione peroxidase 1 (Homo sapiens) (P07203 whole entry, looked up): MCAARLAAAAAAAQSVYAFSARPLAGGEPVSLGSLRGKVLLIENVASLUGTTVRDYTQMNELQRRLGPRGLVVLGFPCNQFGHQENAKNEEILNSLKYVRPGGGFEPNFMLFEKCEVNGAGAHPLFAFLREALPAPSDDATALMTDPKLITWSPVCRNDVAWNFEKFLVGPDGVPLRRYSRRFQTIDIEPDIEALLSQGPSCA
Sequence of Phospholipid hydroperoxide glutathione peroxidase GPX4 (Homo sapiens) (P36969 whole entry, looked up): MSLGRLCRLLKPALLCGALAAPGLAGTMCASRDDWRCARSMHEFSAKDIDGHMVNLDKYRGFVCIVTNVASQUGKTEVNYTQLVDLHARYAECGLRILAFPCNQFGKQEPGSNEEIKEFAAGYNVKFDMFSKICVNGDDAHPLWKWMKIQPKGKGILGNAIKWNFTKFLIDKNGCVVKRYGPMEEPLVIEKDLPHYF

The first assay addresses Glutathione peroxidase 1 (Homo sapiens) (UniProt P07203). The experiment in a line: Primary qHTS Assay for Inhibitors of Recombinant Selenoprotein Glutathione Peroxidase 1 (GPX1) (AID 1845191). The conditions noted are these: recombinant GPX1, GR-coupled NADPH fluorescence, 15 min; series mostly up to 48.8 µM. The essentials: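 10 nM GPX1 + cpd, 30 min RT; start w/ 1 mM GSH, 0.5 mM cumene hydroperoxide, 0.5 mM NADPH, 100 nM GR, 0.01% BSA; buffer 50 mM Tris-HCl pH 7.5, 2 mM EDTA, 150 mM NaCl; Fl 340/450, 0 & 15 min.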
Regarding `CCOc1ccc(Cc2nccc3cc(OCC)c(OCC)cc23)cc1OCC`, the Potency result is “inactive”.
On the same count and under the same terms, to `CC(=O)c1ccc2c(c1)N(CCCN1CCC(CCO)CC1)c1ccccc1S2` belongs “inactive”; to `C#C[C@]1(O)CC[C@H]2[C@@H]3CCc4cc(OC5CCCC5)ccc4[C@H]3CC[C@@]21C`, “inactive”; to `COc1cc(OC)cc(OC)c1`, “inactive”.
On to `COc1cccc2c1C(=O)c1c(O)c3c(c(O)c1C2=O)C[C@@](O)(C(C)=O)C[C@@H]3O[C@H]1C[C@H](N)[C@H](O)[C@H](C)O1`, for which the Potency entry was “inactive”.
The same measure, in the same setting: to `C[C@]12CCC(=O)C=C1CC[C@H]1[C@@H]3CC[C@](O)(C(=O)CO)[C@@]3(C)C[C@H](O)[C@@]12F` belongs “inactive”.
Same read-out and setting: to `CCCCOc1ccc(OCCCN2CCOCC2)cc1` belongs “inactive”; to `CC(C)NC[C@@H](O)COc1cccc2ccccc12`, “inactive”; to `CC1(C)O[C@@H]2C[C@H]3[C@@H]4CCC5=CC(=O)CC[C@]5(C)[C@@]4(F)[C@@H](O)C[C@]3(C)[C@]2(C(=O)CCl)O1`, “inactive”.
Still for that read-out and setting: with `O=c1c(-c2ccccc2)c1-c1ccccc1` the entry was “inactive”; with `C[C@H](O)C(=O)Nc1c(I)c(C(=O)NC(CO)CO)c(I)c(C(=O)NC(CO)CO)c1I`, “inactive”; with `CCOC(=O)c1cccc(N)c1`, “inactive”.
As to `COc1ccc(OC)c(C(O)CNC(=O)CN)c1` (centres undefined), the Potency result was “inactive”.
Still for that read-out and setting: with `CC1(C)O[C@@H]2C[C@H]3[C@@H]4C[C@H](F)C5=CC(=O)C=C[C@]5(C)[C@H]4[C@@H](O)C[C@]3(C)[C@]2(C(=O)CO)O1` the entry was “inactive”.
Still for that read-out and setting: to `Cc1cccn2c(=O)c(-c3nnn[nH]3)cnc12` belongs “inactive”.
Same read-out and setting: with `CC(C)COC(=O)OCN1C(=O)CN(CCN2CC(=O)N(COC(=O)OCC(C)C)C(=O)C2)CC1=O` the entry was “inactive”; with `Oc1ccc(Cl)c2cccnc12`, “inactive”; with `Clc1ccc2c(c1)CCc1cccnc1C2=C1CCNCC1`, “inactive”.
Turning to `COCc1c(C(C)C)nc(C(C)C)c(/C=C/[C@@H](O)C[C@@H](O)CC(=O)O)c1-c1ccc(F)cc1`, the Potency result is “inactive”.
The same measure, in the same setting: with `CN(C)CC/C=C1/c2ccccc2COc2ccc(CC(=O)O)cc21` the entry was “inactive”; with `C[C@@H]1C[C@H]2[C@@H]3CCC4=CC(=O)C=C[C@]4(C)[C@@]3(F)[C@@H](O)C[C@]2(C)[C@H]1C(=O)CO`, “inactive”; with `O=C(OCC(O)CO)c1ccccc1Nc1ccnc2cc(Cl)ccc12` (centres undefined), “inactive”.
The same measure, in the same setting: with `COc1cc2c(cc1OC)C(=O)C(CC1CCN(Cc3ccccc3)CC1)C2` (centres undefined) the entry was “inactive”; with `CN1CCC[C@@H]1c1cccnc1`, “inactive”.
Still for that read-out and setting: with `CO/N=C1\CN(c2nc3c(cc2F)c(=O)c(C(=O)O)cn3C2CC2)CC1CN` (centres undefined) the entry was “inactive”; with `Oc1cc(O)c2c(c1)O[C@H](c1ccc(O)c(O)c1)[C@H](O)C2`, “inactive”; with `CCC(=O)c1c(O)cc(O)cc1O`, “inactive”.
For the compound `CCOC(=O)OC(C)OC1=C(C(=O)Nc2ccccn2)N(C)S(=O)(=O)c2ccccc21` (centres undefined), the Potency result was “inactive”.
Same read-out and setting: to `CCOc1ccc(NC(=O)CC(C)O)cc1` (centres undefined) belongs “inactive”.
As for `CNCC[C@@H](Oc1ccccc1C)c1ccccc1`, the Potency entry was “inactive”.
Same read-out and setting: with `CC(C)(C(=O)c1cccnc1)c1cccnc1` the entry was “inactive”; with `CCOC(=O)[C@H](CCc1ccccc1)N[C@@H](C)C(=O)N1Cc2ccccc2C[C@H]1C(=O)O`, “inactive”; with `CC(C)(CO)[C@@H](O)C(=O)NCCCO`, “inactive”.
On the same count and under the same terms, to `CN(C)/N=N/c1nc[nH]c1C(N)=O` belongs “inactive”.
Same read-out and setting: to `COc1ccc(C2C(=O)c3ccccc3C2=O)cc1` belongs “inactive”; to `CC(C)=CCC1C(=O)N(c2ccccc2)N(c2ccccc2)C1=O`, “inactive”.
`CCOC(=O)/C=C(C)/C=C/C=C(C)/C=C/c1c(C)cc(OC)c(C)c1C`: the Potency entry was “inactive”.

For another assay, the target named is Phospholipid hydroperoxide glutathione peroxidase GPX4 (Homo sapiens) (UniProt P36969). The experiment in a line: Primary qHTS Assay for Inhibitors of Recombinant Selenoprotein Glutathione Peroxidase 4 (GPX4) (AID 1845192). The conditions noted are these: recombinant GPX4, GR-coupled NADPH fluorescence, 15 min; series mostly up to 50 µM. The essentials:
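NADPH consumption, followed by fluorescence at 340/450 nm between 0 and 15 min, reports GPX4 activity via coupled glutathione reductase (100 nM). Enzyme 200 nM was pre-exposed to compound 30 min; 0.5 mM cumene hydroperoxide and 1 mM GSH served as substrates.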
As to `CCOc1ccc(Cc2nccc3cc(OCC)c(OCC)cc23)cc1OCC`, the Potency entry is “inactive”.
Still for that read-out and setting: with `C#C[C@]1(O)CC[C@H]2[C@@H]3CCc4cc(OC5CCCC5)ccc4[C@H]3CC[C@@]21C` the entry was “inactive”; with `COc1cccc2c1C(=O)c1c(O)c3c(c(O)c1C2=O)C[C@@](O)(C(C)=O)C[C@@H]3O[C@H]1C[C@H](N)[C@H](O)[C@H](C)O1`, “inactive”.
With `CCCCOc1ccc(OCCCN2CCOCC2)cc1`, the Potency entry is “inactive”.
As for `O=c1c(-c2ccccc2)c1-c1ccccc1`, the Potency result is “inactive”.
Consider `C[C@H](O)C(=O)Nc1c(I)c(C(=O)NC(CO)CO)c(I)c(C(=O)NC(CO)CO)c1I`, for which the Potency result is “inactive”.
Still for that read-out and setting: to `CCOC(=O)c1cccc(N)c1` belongs “inactive”; to `Cc1cccn2c(=O)c(-c3nnn[nH]3)cnc12`, “inactive”; to `CC(C)COC(=O)OCN1C(=O)CN(CCN2CC(=O)N(COC(=O)OCC(C)C)C(=O)C2)CC1=O`, “inactive”.
Same read-out and setting: to `COCc1c(C(C)C)nc(C(C)C)c(/C=C/[C@@H](O)C[C@@H](O)CC(=O)O)c1-c1ccc(F)cc1` belongs “inactive”; to `CN(C)CC/C=C1/c2ccccc2COc2ccc(CC(=O)O)cc21`, “inactive”; to `CN1CCC[C@@H]1c1cccnc1`, “inactive”.
Same read-out and setting: to `CC(C)(C(=O)c1cccnc1)c1cccnc1` belongs “inactive”.
For `CCOC(=O)[C@H](CCc1ccccc1)N[C@@H](C)C(=O)N1Cc2ccccc2C[C@H]1C(=O)O`, the Potency entry is “inactive”.
Same read-out and setting: with `CN(C)/N=N/c1nc[nH]c1C(N)=O` the entry was “inactive”; with `COc1ccc(C2C(=O)c3ccccc3C2=O)cc1`, “inactive”; with `CC(C)=CCC1C(=O)N(c2ccccc2)N(c2ccccc2)C1=O`, “inactive”.
